One assay relates to W2. The assay is described as follows: qHTS profiling for inhibitors of Plasmodium falciparum proliferation (AID 504749). Further: nearly all actives have a fitted effect of over 60% in size. Further: potency means the concentration at half of the fitted maximal effect. Conditions: P. falciparum in erythrocytes, SYBR Green DNA, 72 h; series mostly up to 28.7 µM. An outline of the steps: (§1)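 Three-day growth assay of blood-stage parasites in erythrocytes (0.3% parasitemia, 2.5% hematocrit) at 37 C, 5% CO2, quantified by SYBR Green DNA staining after overnight detergent lysis.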
For orientation: Quantitative high-throughput screening tests each substance at several concentrations.

The subject of the next assay is CRL-7250. Briefly: Cytotoxic Profiling of Annotated Libraries Using Quantitative High-Throughput Screening (AID 1296008). Further: nearly all actives have a fitted effect of over 60% in size. On max response: on the % scale 0 is the no-effect control and ±100 the full control effect. Conditions: Five cell lines viability, CellTiter-Glo ATP luminescence, 48-72 h; max response: active compounds read low. An outline of the steps: (§2)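 Cytotoxicity was measured as CellTiter-Glo ATP luminescence, read after 10 min at room temperature. Compound treatment of the cells lasted 48 or 72 hr at 37 degrees Celsius in a qHTS format.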

The test system of the next assay is HEK293. The assay is described as above. Conditions: Five cell lines viability, CellTiter-Glo ATP luminescence, 48-72 h; max response: active compounds read low. An outline of the steps:
as §2
(In general: ATP-based viability assays read luminescence as a measure of living cells.)

The test system of assay [1] is HaCat. The assay is described as above. Conditions: Five cell lines viability, CellTiter-Glo ATP luminescence, 48-72 h; max response: active compounds read low. The essentials: as §2
The next assay concerns KB-3-1. Described as above. Conditions: Five cell lines viability, CellTiter-Glo ATP luminescence, 48-72 h; max response: active compounds read low. An outline of the steps: as §2
Assay [2] has as its system NIH3T3. Described as above. As to conditions: Five cell lines viability, CellTiter-Glo ATP luminescence, 48-72 h; max response: active compounds read low. An outline of the steps: as §2
Assay [3] deals with HACAT. Briefly: qHTS assay to identify novel small-molecules to repurpose for Merkel cell carcinoma treatment (AID 1296009). Further: nearly all actives have a fitted effect of over 60% in size. Conditions: MCC and control cell lines, CellTiter-Glo viability, 72 h; at 44.8 µM (top of the series) unless noted. The essentials: (§3)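 After compound transfer in DMSO, plates were kept 72 hr at 37 degree celsius. Luminescent ATP signal from CellTiter-Glo served as viability measure, normalized against DMSO and no-cell controls.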

The subject of the next assay is HEK293T. Described as above. Conditions: MCC and control cell lines, CellTiter-Glo viability, 72 h; at 44.8 µM (top of the series) unless noted. An outline of the steps:
as §3

Another assay has as its system MCC-13. Described as above. As to conditions: MCC and control cell lines, CellTiter-Glo viability, 72 h; series mostly up to 46 µM. The essentials: as §3
Another assay concerns MCC-26. Described as above. As to conditions: MCC and control cell lines, CellTiter-Glo viability, 72 h; series mostly up to 46 µM. An outline of the steps:
as §3

The subject of another assay is MKL-1. The assay is described as above. As to conditions: MCC and control cell lines, CellTiter-Glo viability, 72 h; series mostly up to 46 µM. An outline of the steps: as §3
In the next assay the test system is MKL-2. The description is as above. Conditions: MCC and control cell lines, CellTiter-Glo viability, 72 h; series mostly up to 46 µM. The essentials:
as §3

The test system of a further assay is UISO. The assay is described as above. As to conditions: MCC and control cell lines, CellTiter-Glo viability, 72 h; series mostly up to 46 µM. An outline of the steps: as §3
Another assay concerns WaGa. The description is as above. As to conditions: MCC and control cell lines, CellTiter-Glo viability, 72 h; series mostly up to 46 µM. An outline of the steps: as §3
Another assay relates to C33A. Briefly: Primary qHTS to identify gynecologic anti-cancer compounds using libraries of approved drugs and bioactive compounds (AID 1345084). Further: on the % scale 0 is the no-effect control and ±100 the full control effect; nearly all actives have a fitted effect of over 55% in size. As to conditions: Gynecologic cancer cell panel viability, ATPlite luminescence, 48 h; series mostly up to 57.5 µM. The essentials:
(§4)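 48 h compound exposure at 37 C, 5% CO2; five-point qHTS. ATPlite luminescence readout of cell ATP.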

Another assay has as its system CAOV3. Described as above. As to conditions: Gynecologic cancer cell panel viability, ATPlite luminescence, 48 h; series mostly up to 57.5 µM. An outline of the steps: as §4
The test system of a further assay is CASKI. Described as above. As to conditions: Gynecologic cancer cell panel viability, ATPlite luminescence, 48 h; series mostly up to 57.5 µM. An outline of the steps:
as §4

The subject of the next assay is TAB113. Briefly: qHTS profiling for inhibitors of Plasmodium falciparum proliferation (AID 504749). Further: nearly all actives have a fitted effect of over 60% in size. Further: potency means the concentration at half of the fitted maximal effect. As to conditions: P. falciparum in erythrocytes, SYBR Green DNA, 72 h; series mostly up to 28.7 µM. An outline of the steps:
as §1

A further assay relates to TAB165. The assay is described as above. Conditions: P. falciparum in erythrocytes, SYBR Green DNA, 72 h; series mostly up to 28.7 µM. The essentials: as §1
For assay [4], the system named is NIH3T3. Briefly: qHTS assay to identify novel small-molecules to repurpose for Merkel cell carcinoma treatment (AID 1296009). Further: nearly all actives have a fitted effect of over 60% in size. As to conditions: MCC and control cell lines, CellTiter-Glo viability, 72 h; at 44.8 µM (top of the series) unless noted. An outline of the steps:
as §3

“And” between values parts separate entries of the source, which are not always exact repeats. Equal values may be shown once. Results filed as inconclusive are left out. Values without a mark were called inactive. The source made the active and inactive calls. The call rests on the fitted dose curve; in most records, active means well fitted curve in the direction sought with a large enough effect; inconclusive means small, poorly fitted or top-dose-only effect, or another doubt; inactive means no such curve, though single readings can be large; an effect the other way counts as inactive or inconclusive.

Consider `CN=C(NC#N)Nc1ccc(C2=NNC(=O)CC2C)cc1` (stereo unspecified), for which the Potency entry with W2, with MCC-13, in the assay with MCC-26, in the assay on MKL-1, in the assay with MKL-2 and in the assay with UISO was “inactive” each time. For the same compound, the Potency result in the assay with WaGa, with C33A, in the assay on CAOV3 and with CASKI was “inactive” each time. Besides, the figures for the max response in the assay on CRL-7250, in the assay on KB-3-1 and with NIH3T3 [2] were -12.9%, 6.06% and -5.93%, respectively. Further, the outcome with HEK293, in the assay with HaCat [1], with HACAT [3] and in the assay with HEK293T was inactive.
In the case of `Cc1c(C(C)C)c(=O)n(-c2ccccc2)n1C`, the Potency result in the assay on TAB113, with TAB165, with W2, with MCC-13, with MCC-26 and with MKL-1 was “inactive” in each case. Further, the Potency result in the assay with MKL-2, in the assay on UISO, in the assay with WaGa, in the assay with C33A, in the assay on CAOV3 and in the assay on CASKI was “inactive” in each case. The max response was 0.671% in the assay with CRL-7250, -0.49% with KB-3-1 and 0.732% in the assay on NIH3T3 [2]. Further, the call in the assay on HEK293, in the assay with HaCat [1], in the assay on HACAT [3] and in the assay with HEK293T was inactive.
As for `CN1CCN(C(c2ccccc2)c2ccccc2)CC1`, the Potency entry in the assay with TAB113, in the assay on TAB165, with MCC-13, with MCC-26, with MKL-1 and in the assay on MKL-2 was “inactive” in each case. In addition, the Potency entry with UISO, in the assay with WaGa, in the assay on C33A and in the assay with CASKI was “inactive” throughout. In the assay with W2, the Potency is 2.56 µM (active). Besides, the max response was 1.17% and 3.11% with CRL-7250; -9.52% in the assay with HEK293; -15.7% in the assay on HaCat [1]; -11.4% and 1.83% in the assay on KB-3-1; 3.7% in the assay on NIH3T3 [2]. In addition, the call in the assay with HaCat [1], in the assay on NIH3T3 [2], in the assay on HACAT [3] and with NIH3T3 [4] was inactive.
As to `CCN(CCCCOC(=O)c1ccc(OC)c(OC)c1)C(C)Cc1ccc(OC)cc1` (stereo unspecified), the outcome with CRL-7250, in the assay on HaCat [1] and in the assay with HACAT [3] was inactive. Also, the max response with HEK293 was -15.6%; with KB-3-1 it was -8.65%; in the assay on NIH3T3 [2] it was -18.2%. In addition, the Potency result in the assay on MCC-13, in the assay on MCC-26, in the assay on MKL-1, in the assay with MKL-2, in the assay on UISO and with WaGa was “inactive” each time. Besides, the Potency entry in the assay with C33A and in the assay with CASKI was “inactive” each time.
Take `CC(O)(P(=O)(O)O)P(=O)(O)O`: the Potency entry in the assay with TAB113, with TAB165, with W2, with MCC-13, with MCC-26 and with MKL-1 was “inactive” in each case. The Potency entry in the assay on UISO, in the assay on WaGa, in the assay with C33A, in the assay on CAOV3 and in the assay with CASKI was “inactive” in each case. The max response in the assay on CRL-7250 is 0.923%; with KB-3-1, 0.618%; with NIH3T3 [2] it was 0.0838%. Besides, the result with HEK293, in the assay on HaCat [1], in the assay with HACAT [3] and in the assay with HEK293T was inactive.
As for `C[C@H](O)C(=O)Nc1c(I)c(C(=O)NC(CO)CO)c(I)c(C(=O)NC(CO)CO)c1I`, the Potency result in the assay on TAB113, with TAB165, in the assay with W2, with MCC-13, in the assay on MCC-26 and in the assay with MKL-1 was “inactive” each time. For the same compound, the Potency result in the assay on MKL-2, in the assay with UISO, in the assay on WaGa, with C33A, in the assay with CAOV3 and in the assay on CASKI was “inactive” in each case. The compound was called inactive in the assay with CRL-7250, with HaCat [1] and with HACAT [3]. In addition, the max response in the assay on HEK293 was -5.81%; in the assay with KB-3-1 it was 3.55%; in the assay with NIH3T3 [2], -5.03%.

The record behind these values is PubChem BioAssay (NCATS).
